Inconclusive results are not listed. Where a call stands in place of a potency, no number is given. Calls of active or inactive are those of the source. The call rests on the fitted dose curve; in most records, active means well fitted curve in the direction sought with a large enough effect; inconclusive means small, poorly fitted or top-dose-only effect, or another doubt; inactive means no such curve, though single readings can be large; an effect the other way counts as inactive or inconclusive.
Assays:
[1] = target: Ubiquitin carboxyl-terminal hydrolase 1 (Homo sapiens) (UniProt O94782); assay: Inhibitors of USP1/UAF1: Pilot qHTS (AID 504865); conditions: purified USP1/UAF1, Ub-rhodamine cleavage fluorescence; series mostly up to 114 µM;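 further: rhodamine fluorescence freed from ubiquitin-rhodamine substrate followed over time; top concentration of the series differs between compounds; nearly all actives have a fitted effect of over 35% in size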
How it was run: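 1nM USP1/UAF1 + cpd, 15 min RT; start w/ Ub-Rho 150nM final; kinetic FL 480/540 nm, 6 reads q60 s. Buffer 50mM HEPES pH 7.8, 0.5mM EDTA, 1mM TCEP, 0.01% Tween-20, 0.1 mg/ml BSA.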

[2] = S16 Schwann cell viability assay (CellTiter-Glo assay) (AID 624031); conditions: S16 rat Schwann cells viability, 24 h; series mostly up to 57.5 µM;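 further: cellular ATP luminescence as a viability measure; nearly all actives have a fitted effect of over 70% in size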
How it was run: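 Untransfected S16 rat Schwann cells; compound 24 h, 37 °C/5% CO2; CellTiter-Glo ATP luminescence. % activity vs no-cell wells and DMSO controls (0%); concentration-effect curves classed by r2, response magnitude, activity.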

[3] = S16 Schwann cell PMP22 intronic element firefly luciferase assay (AID 624032); conditions: S16 rat Schwann cells, PMP22 element FLuc, 24 h; series mostly up to 57.5 µM; further: nearly all actives have a fitted effect of over 30% in size; further: potency means the concentration at half of the fitted maximal effect
How it was run: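 Luciferase reporter of PMP22 intronic-element expression in stably transfected S16 rat Schwann cells, read by ONE-Glo luminescence after 24 h compound exposure at 37 C. Activity scaled between DMSO (0%) and positive-control PTC124; concentration-effect curves quality-classified.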

3D7 = assay: qHTS profiling for inhibitors of Plasmodium falciparum proliferation (AID 504749); further: nearly all actives have a fitted effect of over 60% in size; further: potency means the concentration at half of the fitted maximal effect; conditions: P. falciparum in erythrocytes, SYBR Green DNA, 72 h; series mostly up to 28.7 µM
How it was run: (§1)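 In a 72 h erythrocytic culture (37 C, humidified, 5% CO2) at 2.5% hematocrit and 0.3% starting parasitemia, compounds were tested; SYBR Green I in detergent lysis buffer stained parasite DNA overnight.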

7G8 = assay: as above; conditions: P. falciparum in erythrocytes, SYBR Green DNA, 72 h; series mostly up to 28.7 µM
How it was run: as §1

CP256 = assay: as above; conditions: P. falciparum in erythrocytes, SYBR Green DNA, 72 h; series mostly up to 28.7 µM
How it was run: as §1

CP291 = assay: as above; conditions: P. falciparum in erythrocytes, SYBR Green DNA, 72 h; series mostly up to 28.7 µM
How it was run: as §1

DIV17 = assay: as above; conditions: P. falciparum in erythrocytes, SYBR Green DNA, 72 h; series mostly up to 28.7 µM
How it was run: as §1

DIV30 = assay: as above; conditions: P. falciparum in erythrocytes, SYBR Green DNA, 72 h; series mostly up to 28.7 µM
How it was run: as §1

P93_24 = assay: as above; conditions: P. falciparum in erythrocytes, SYBR Green DNA, 72 h; series mostly up to 28.7 µM
How it was run: as §1

PAD = assay: as above; conditions: P. falciparum in erythrocytes, SYBR Green DNA, 72 h; series mostly up to 28.7 µM
How it was run: as §1

PC15 = assay: as above; conditions: P. falciparum in erythrocytes, SYBR Green DNA, 72 h; series mostly up to 28.7 µM
How it was run: as §1

TAB109 = assay: as above; conditions: P. falciparum in erythrocytes, SYBR Green DNA, 72 h; series mostly up to 28.7 µM
How it was run: as §1

TAB165 = assay: as above; conditions: P. falciparum in erythrocytes, SYBR Green DNA, 72 h; series mostly up to 28.7 µM
How it was run: as §1

W2 = assay: as above; conditions: P. falciparum in erythrocytes, SYBR Green DNA, 72 h; series mostly up to 28.7 µM
How it was run: as §1

ATS95 = assay: as above; conditions: P. falciparum in erythrocytes, SYBR Green DNA, 72 h; series mostly up to 28.7 µM
How it was run: as §1

C2A = assay: as above; conditions: P. falciparum in erythrocytes, SYBR Green DNA, 72 h; series mostly up to 28.7 µM
How it was run: as §1

CP247 = assay: as above; conditions: P. falciparum in erythrocytes, SYBR Green DNA, 72 h; series mostly up to 28.7 µM
How it was run: as §1

GB4 = assay: as above; conditions: P. falciparum in erythrocytes, SYBR Green DNA, 72 h; series mostly up to 28.7 µM
How it was run: as §1

P94_40 = assay: as above; conditions: P. falciparum in erythrocytes, SYBR Green DNA, 72 h; series mostly up to 28.7 µM
How it was run: as §1

Sequence of Ubiquitin carboxyl-terminal hydrolase 1 (Homo sapiens) (O94782 whole entry, looked up): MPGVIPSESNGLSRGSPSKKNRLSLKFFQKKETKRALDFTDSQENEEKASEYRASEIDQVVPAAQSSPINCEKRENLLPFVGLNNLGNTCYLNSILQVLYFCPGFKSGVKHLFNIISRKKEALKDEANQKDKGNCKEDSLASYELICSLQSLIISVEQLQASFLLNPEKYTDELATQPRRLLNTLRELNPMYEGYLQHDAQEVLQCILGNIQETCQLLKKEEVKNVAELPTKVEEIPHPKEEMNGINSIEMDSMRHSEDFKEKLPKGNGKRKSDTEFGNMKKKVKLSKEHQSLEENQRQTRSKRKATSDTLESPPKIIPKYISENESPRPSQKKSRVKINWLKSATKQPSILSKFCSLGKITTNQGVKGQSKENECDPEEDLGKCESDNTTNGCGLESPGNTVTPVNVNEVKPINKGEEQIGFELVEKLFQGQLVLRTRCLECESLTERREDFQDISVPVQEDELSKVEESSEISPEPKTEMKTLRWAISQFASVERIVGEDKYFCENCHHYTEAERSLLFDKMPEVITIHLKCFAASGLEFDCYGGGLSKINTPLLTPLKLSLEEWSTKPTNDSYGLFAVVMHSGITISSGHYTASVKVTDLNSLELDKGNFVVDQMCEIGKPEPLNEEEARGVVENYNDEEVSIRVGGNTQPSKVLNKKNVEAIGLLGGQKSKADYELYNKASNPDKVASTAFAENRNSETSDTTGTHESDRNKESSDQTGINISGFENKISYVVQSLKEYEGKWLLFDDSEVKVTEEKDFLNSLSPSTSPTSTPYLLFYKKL

Compound	Potency [1]	Potency [2]	Potency [3]	Potency (3D7)	Potency (7G8)	Potency (CP256)	Potency (CP291)	Potency (DIV17)	Potency (DIV30)	Potency (P93_24)	Potency (PAD)	Potency (PC15)	Potency (TAB109)	Potency (TAB165)	Potency (W2)	Potency (ATS95)	Potency (C2A)	Potency (CP247)	Potency (GB4)	Potency (P94_40)
CCOC(=O)C(CCc1ccccc1)NC(C)C(=O)N1Cc2cc(OC)c(OC)cc2CC1C(=O)O (stereo unspecified)	inactive	inactive	inactive	inactive	8.91 µM (active)	inactive	inactive	5.36 µM (active)	7.57 µM (active)	5.01 µM (active)	4.47 µM (active)	10 µM (active)	inactive	7.08 µM (active)	5.36 µM (active)	–	–	–	–	–
CN(C)CC/C=C1\c2ccccc2COc2ccc(CC(=O)O)cc21	inactive	inactive	inactive	inactive	inactive	inactive	inactive	inactive	inactive	inactive	inactive	inactive	inactive	inactive	–	inactive	inactive	inactive	inactive	inactive
O=C(O)C(O)c1ccccc1 (stereo unspecified)	inactive	inactive	inactive	inactive	inactive	–	inactive	inactive	inactive	inactive	inactive	inactive	inactive	inactive	inactive	inactive	inactive	inactive	inactive	inactive
O=C1[C@@H]2C[C@@H]3C[C@H]1C[C@@](O)(C3)C2	inactive	inactive	–	inactive	inactive	inactive	inactive	inactive	inactive	inactive	inactive	inactive	inactive	inactive	inactive	inactive	inactive	inactive	inactive	inactive
C/C=C1/NN(CCCN2CCN(c3cccc(Cl)c3)CC2)C(=O)N1CCOc1ccccc1	–	inactive	–	inactive	–	inactive	–	–	–	inactive	inactive	inactive	inactive	–	5.36 µM (active)	inactive	inactive	inactive	–	inactive
O=C(O)C[CH2][Ge](=[O])[O][Ge](=[O])[CH2]CC(=O)O	inactive	–	inactive	–	inactive	inactive	inactive	inactive	inactive	inactive	inactive	inactive	inactive	inactive	inactive	inactive	inactive	inactive	inactive	inactive
CCCSS/C(CCO)=C(/C)N(C=O)Cc1cnc(C)nc1N	inactive	–	10.2 µM (active)	inactive	–	inactive	inactive	inactive	inactive	inactive	inactive	inactive	inactive	–	inactive	inactive	inactive	inactive	–	inactive
NC(=O)c1ncn(C2OC(CO)C(O)C2O)c1N (stereo unspecified)	inactive	inactive	inactive	inactive	inactive	inactive	inactive	inactive	inactive	inactive	inactive	inactive	inactive	inactive	inactive	inactive	inactive	inactive	inactive	inactive
C=CCN1CC(C(=O)N(CCCN(C)C)C(=O)NCC)CC2c3cccc4[nH]cc(c34)CC21 (stereo unspecified)	inactive	–	–	–	10 µM (active)	–	–	13.5 µM (active)	inactive	–	–	–	–	–	6.01 µM (active)	–	–	–	15.1 µM (active)	–
CCCC(=O)O[C@]1(C(=O)COC(C)=O)CC[C@H]2C3C[C@H](F)C4=CC(=O)C=CC4(C)[C@@]3(F)[C@@H](O)CC21C (stereo partly specified)	–	inactive	inactive	inactive	11.2 µM (active)	inactive	inactive	–	inactive	–	–	inactive	inactive	–	–	inactive	inactive	inactive	–	inactive
CNC1C(O)C(OC2C(NC(=O)C(O)CN)CC(N)C(OC3OC(CN)C(O)C(O)C3O)C2O)OCC1(C)O (stereo unspecified)	inactive	–	inactive	inactive	inactive	inactive	inactive	inactive	inactive	inactive	inactive	inactive	inactive	inactive	inactive	inactive	inactive	inactive	inactive	inactive
Cc1cnc(C(=O)O)cn1	inactive	inactive	inactive	inactive	inactive	inactive	inactive	inactive	inactive	inactive	inactive	inactive	inactive	inactive	inactive	inactive	inactive	inactive	inactive	inactive
CC(=O)OCC(=O)[C@@]1(O)CCC2C3C[C@H](C)C4=CC(=O)C=CC4(C)C3C(O)CC21C (stereo partly specified)	inactive	–	inactive	inactive	inactive	inactive	inactive	inactive	inactive	inactive	inactive	inactive	inactive	inactive	inactive	inactive	inactive	inactive	inactive	inactive
Nc1nc(/C(=C/CC(=O)O)C(=O)NC2C(=O)N3C(C(=O)O)=CCSC23)cs1 (stereo unspecified)	–	inactive	inactive	inactive	inactive	inactive	inactive	inactive	inactive	inactive	inactive	inactive	inactive	inactive	inactive	inactive	inactive	inactive	inactive	inactive
CC[C@@H]1/C=C(\C)C[C@H](C)C[C@H](OC)[C@H]2O[C@@](O)(C(=O)C(=O)N3CCCC[C@H]3C(=O)O[C@H](/C(C)=C/[C@@H]3CC[C@H](Cl)[C@H](OC)C3)[C@H](C)[C@@H](O)CC1=O)[C@H](C)C[C@@H]2OC	inactive	inactive	inactive	inactive	inactive	inactive	inactive	inactive	inactive	inactive	inactive	inactive	inactive	inactive	inactive	inactive	inactive	inactive	inactive	inactive
CO/N=C(/C(=O)N[C@@H]1C(=O)N2C(C(=O)O)=C(CSc3cnns3)CS[C@H]12)c1csc(N)n1	inactive	–	inactive	inactive	inactive	inactive	inactive	inactive	inactive	inactive	inactive	inactive	–	inactive	inactive	inactive	inactive	inactive	inactive	inactive
CCN(CC)C(=O)[C@@]1(c2ccccc2)C[C@@H]1CN	inactive	inactive	inactive	inactive	–	inactive	inactive	–	inactive	inactive	inactive	inactive	–	inactive	–	inactive	inactive	inactive	inactive	inactive
CCCCCCCCCCCCCCCC(=O)OC[C@H](O)[C@H]1OC[C@@H](O)[C@@H]1O	inactive	inactive	–	inactive	inactive	inactive	inactive	inactive	inactive	inactive	inactive	inactive	–	inactive	inactive	inactive	inactive	inactive	inactive	inactive
